# From the supplement of paper PMC10849652
# The full data set covers some 7,900 targets. This sample favours those with a hit. About 0.6% of all pairs of compound and target were hits. Unmarked numbers belong to inactive results.
# How the values were obtained:
# Experiment in all cases: log2 fold change, soluble protein after heating vs DMSO (PISA); higher = thermal stabilisation; K562 cells, 10 uM, 30 min; active = over 0.2 and 3.5 SD of the protein, either way, in both replicates (recomputed)
# [1] = compound: CC[C@@H]1C(=O)N(C)c2cnc(Nc3ccc(C(=O)NC4CCN(C)CC4)cc3OC)nc2N1C1CCCC1
# Method in brief: (§1)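 Soluble protein was defined as the supernatant after 21,000xg for 90 min. It came from K562 cells at 2×10^6 cells/mL given 10 μM compound for 30 min, heated in aliquots for 3 min across 48°C-58°C, pooled, and extracted in PBS with 0.5% NP-40 at 4°C, and was quantified by TMTpro 16plex LC-MS/MS with equalised channel sums. Thermal stability against control samples, from duplicates, is reported as log2 fold change.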
# volasertib = compound: CC[C@@H]1C(=O)N(C)c2cnc(Nc3ccc(C(=O)N[C@H]4CC[C@H](N5CCN(CC6CC6)CC5)CC4)cc3OC)nc2N1C(C)C [volasertib]
# Method in brief: as §1
# [2] = compound: CC[C@H](C)N1C=C(C2=C(C=C(C=C21)C3=CN=C(C=C3)N4CCNCC4)C(=O)NCC5=C(C=C(NC5=O)C)C)C
# Method in brief: as §1
# epoxomicin = compound: CC[C@H](C)[C@@H](C(=O)N[C@@H]([C@@H](C)O)C(=O)N[C@@H](CC(C)C)C(=O)[C@]1(CO1)C)NC(=O)[C@H]([C@@H](C)CC)N(C)C(=O)C [epoxomicin]
# Method in brief: as §1
# [3] = compound: CCn1c(C(=O)N(C2CC2)C2CC2)cc2c3c(ncn3C)c(Nc3cc(C)n(C)n3)nc21
# Method in brief: as §1
# [4] = compound: CCn1cc(-c2ccnc3[nH]c(-c4cccc(CN(C)C)c4)cc23)c(-c2ccc(NC(=O)N(C)C)cc2)n1
# Method in brief: as §1
# [5] = compound: CN(C)CC(=O)Nc1ccc2[nH]c(=O)c3ccccc3c2c1
# Method in brief: as §1
# rosiglitazone = compound: CN(CCOC1=CC=C(C=C1)C[C@H]2C(=O)NC(=O)S2)C3=CC=CC=N3 (racemic) [rosiglitazone]
# Method in brief: as §1
# [6] = compound: CN1C2=C(C3=C1C(=O)N(N=C3)CC4=CC(=CC=C4)N)SC(=C2)S(=O)C
# Method in brief: as §1
# [7] = compound: CN1CCC(CNc2ccc3ncc(-c4cccc(OC(F)(F)F)c4)n3n2)CC1
# Method in brief: as §1
# saracatinib = compound: CN1CCN(CCOc2cc(OC3CCOCC3)c3c(Nc4c(Cl)ccc5c4OCO5)ncnc3c2)CC1 [saracatinib]
# Method in brief: as §1
# Tubastatin A = compound: CN1CCc2c(c3ccccc3n2Cc2ccc(C(=O)NO)cc2)C1 [Tubastatin A]
# Method in brief: as §1
# [8] = compound: CNC(=O)C1=CC=CC=C1NC2=NC(=NC=C2Cl)NC3=C(C=C(C=C3)N4CCOCC4)OC
# Method in brief: as §1
# defactinib = compound: CNC(=O)c1ccc(Nc2ncc(C(F)(F)F)c(NCc3nccnc3N(C)S(C)(=O)=O)n2)cc1 [defactinib]
# Method in brief: as §1
# rucaparib = compound: CNCc1ccc(-c2[nH]c3cc(F)cc4c3c2CCNC4=O)cc1 [rucaparib]
# Method in brief: as §1
# [9] = compound: CNc1nc(-c2ccc3c(N)n[nH]c3c2)cc(N2C[C@@H](C(=O)NC3CCCCC3)CC[C@H]2C)n1
# Method in brief: as §1
# encorafenib = compound: COC(=O)N[C@@H](C)CNc1nccc(-c2cn(C(C)C)nc2-c2cc(Cl)cc(NS(C)(=O)=O)c2F)n1 [encorafenib]
# Method in brief: as §1
# [10] = compound: COC(=O)[C@H](CCSC)NC(=O)C1=C(C=C(C=C1)NC[C@H](CS)N)C2=CC=CC=C2
# Method in brief: as §1
# sotrastaurin = compound: CN1CCN(c2nc(C3=C(c4c[nH]c5ccccc45)C(=O)NC3=O)c3ccccc3n2)CC1 [sotrastaurin]
# Method in brief: as §1
# alvocidib = compound: CN1CC[C@H](c2c(O)cc(O)c3c(=O)cc(-c4ccccc4Cl)oc23)[C@H](O)C1 [alvocidib]
# Method in brief: as §1
# UniProt Q9H3F6, sequence (Q9H3F6 whole entry, looked up): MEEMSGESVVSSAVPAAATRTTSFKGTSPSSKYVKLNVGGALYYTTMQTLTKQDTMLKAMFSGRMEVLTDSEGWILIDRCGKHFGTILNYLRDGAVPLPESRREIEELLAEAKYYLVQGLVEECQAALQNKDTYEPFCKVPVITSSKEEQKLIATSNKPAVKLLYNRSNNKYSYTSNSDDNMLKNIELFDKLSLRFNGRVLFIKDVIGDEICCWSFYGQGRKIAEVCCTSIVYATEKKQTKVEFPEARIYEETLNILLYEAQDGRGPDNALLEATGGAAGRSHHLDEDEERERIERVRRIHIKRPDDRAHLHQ
# UniProt P53778, sequence (P53778 whole entry, looked up): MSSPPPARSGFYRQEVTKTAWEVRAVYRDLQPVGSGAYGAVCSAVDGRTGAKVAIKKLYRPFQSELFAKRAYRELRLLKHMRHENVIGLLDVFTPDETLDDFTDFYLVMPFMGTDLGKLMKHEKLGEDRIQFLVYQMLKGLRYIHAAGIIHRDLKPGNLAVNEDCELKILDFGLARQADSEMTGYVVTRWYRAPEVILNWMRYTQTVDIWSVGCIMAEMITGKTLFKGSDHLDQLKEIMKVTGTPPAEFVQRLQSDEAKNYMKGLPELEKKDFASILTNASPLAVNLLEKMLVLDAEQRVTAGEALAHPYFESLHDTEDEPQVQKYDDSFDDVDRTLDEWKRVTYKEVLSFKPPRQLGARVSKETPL
# UniProt Q16539, sequence (Q16539 whole entry, looked up): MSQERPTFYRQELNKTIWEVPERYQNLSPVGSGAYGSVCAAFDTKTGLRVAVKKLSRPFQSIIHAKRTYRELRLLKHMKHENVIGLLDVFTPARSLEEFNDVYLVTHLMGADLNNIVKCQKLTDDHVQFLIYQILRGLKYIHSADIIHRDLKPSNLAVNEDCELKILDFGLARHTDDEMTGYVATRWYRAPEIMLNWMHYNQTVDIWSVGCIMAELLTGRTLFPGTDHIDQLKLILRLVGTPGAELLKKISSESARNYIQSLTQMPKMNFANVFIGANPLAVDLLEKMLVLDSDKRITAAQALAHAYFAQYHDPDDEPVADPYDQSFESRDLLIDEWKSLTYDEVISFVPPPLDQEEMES
# UniProt O43934, sequence (O43934 whole entry, looked up): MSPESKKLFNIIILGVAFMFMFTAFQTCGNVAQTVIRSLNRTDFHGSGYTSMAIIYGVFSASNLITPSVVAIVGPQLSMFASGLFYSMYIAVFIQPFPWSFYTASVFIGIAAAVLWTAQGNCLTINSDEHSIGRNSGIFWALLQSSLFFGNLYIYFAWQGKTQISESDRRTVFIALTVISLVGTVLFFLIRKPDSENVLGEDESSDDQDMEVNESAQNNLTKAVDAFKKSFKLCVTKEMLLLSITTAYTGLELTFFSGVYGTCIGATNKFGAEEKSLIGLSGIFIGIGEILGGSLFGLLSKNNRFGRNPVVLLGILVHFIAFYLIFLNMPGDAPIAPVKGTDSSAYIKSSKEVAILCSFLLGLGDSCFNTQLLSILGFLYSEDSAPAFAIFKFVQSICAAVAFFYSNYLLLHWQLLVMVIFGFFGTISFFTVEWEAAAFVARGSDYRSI
# UniProt Q6UWB1, sequence (Q6UWB1 whole entry, looked up): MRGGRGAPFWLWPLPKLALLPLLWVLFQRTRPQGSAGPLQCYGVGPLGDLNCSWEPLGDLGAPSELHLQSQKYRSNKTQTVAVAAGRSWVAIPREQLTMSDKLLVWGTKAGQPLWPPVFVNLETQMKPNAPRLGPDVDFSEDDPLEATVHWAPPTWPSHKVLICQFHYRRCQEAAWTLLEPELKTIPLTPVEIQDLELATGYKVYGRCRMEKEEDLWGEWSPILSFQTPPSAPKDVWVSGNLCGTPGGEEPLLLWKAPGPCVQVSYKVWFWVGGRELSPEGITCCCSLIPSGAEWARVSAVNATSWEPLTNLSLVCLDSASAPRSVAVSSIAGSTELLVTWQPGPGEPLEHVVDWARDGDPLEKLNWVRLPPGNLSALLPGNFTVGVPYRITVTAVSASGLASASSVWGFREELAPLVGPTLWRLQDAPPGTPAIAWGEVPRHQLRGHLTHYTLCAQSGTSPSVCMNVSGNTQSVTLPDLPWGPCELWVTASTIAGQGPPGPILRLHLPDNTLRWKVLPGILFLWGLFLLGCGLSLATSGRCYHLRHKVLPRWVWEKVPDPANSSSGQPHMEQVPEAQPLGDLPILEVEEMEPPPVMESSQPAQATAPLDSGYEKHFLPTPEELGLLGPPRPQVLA
# UniProt Q13123, sequence (Q13123 whole entry, looked up): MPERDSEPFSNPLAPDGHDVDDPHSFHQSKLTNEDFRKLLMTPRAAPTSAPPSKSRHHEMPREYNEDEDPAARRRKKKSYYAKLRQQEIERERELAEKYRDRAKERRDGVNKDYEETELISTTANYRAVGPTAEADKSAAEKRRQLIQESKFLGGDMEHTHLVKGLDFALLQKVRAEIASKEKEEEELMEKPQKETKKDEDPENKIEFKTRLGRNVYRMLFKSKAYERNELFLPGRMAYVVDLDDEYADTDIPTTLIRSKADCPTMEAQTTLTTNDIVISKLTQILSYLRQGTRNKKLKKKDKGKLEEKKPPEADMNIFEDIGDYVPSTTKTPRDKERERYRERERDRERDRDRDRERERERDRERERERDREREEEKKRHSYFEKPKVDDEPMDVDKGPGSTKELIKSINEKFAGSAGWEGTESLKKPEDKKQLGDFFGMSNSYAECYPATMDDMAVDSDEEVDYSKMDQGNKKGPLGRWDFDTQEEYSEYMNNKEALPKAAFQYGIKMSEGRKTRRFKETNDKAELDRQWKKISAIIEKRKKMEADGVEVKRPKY
# UniProt Q96LU5, sequence (Q96LU5 whole entry, looked up): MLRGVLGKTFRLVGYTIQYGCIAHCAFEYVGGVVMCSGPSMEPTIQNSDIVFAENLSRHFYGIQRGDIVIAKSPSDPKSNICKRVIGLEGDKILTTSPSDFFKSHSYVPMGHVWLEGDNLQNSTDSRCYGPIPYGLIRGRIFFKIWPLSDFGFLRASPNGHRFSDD
# UniProt O15066, sequence (O15066 whole entry, looked up): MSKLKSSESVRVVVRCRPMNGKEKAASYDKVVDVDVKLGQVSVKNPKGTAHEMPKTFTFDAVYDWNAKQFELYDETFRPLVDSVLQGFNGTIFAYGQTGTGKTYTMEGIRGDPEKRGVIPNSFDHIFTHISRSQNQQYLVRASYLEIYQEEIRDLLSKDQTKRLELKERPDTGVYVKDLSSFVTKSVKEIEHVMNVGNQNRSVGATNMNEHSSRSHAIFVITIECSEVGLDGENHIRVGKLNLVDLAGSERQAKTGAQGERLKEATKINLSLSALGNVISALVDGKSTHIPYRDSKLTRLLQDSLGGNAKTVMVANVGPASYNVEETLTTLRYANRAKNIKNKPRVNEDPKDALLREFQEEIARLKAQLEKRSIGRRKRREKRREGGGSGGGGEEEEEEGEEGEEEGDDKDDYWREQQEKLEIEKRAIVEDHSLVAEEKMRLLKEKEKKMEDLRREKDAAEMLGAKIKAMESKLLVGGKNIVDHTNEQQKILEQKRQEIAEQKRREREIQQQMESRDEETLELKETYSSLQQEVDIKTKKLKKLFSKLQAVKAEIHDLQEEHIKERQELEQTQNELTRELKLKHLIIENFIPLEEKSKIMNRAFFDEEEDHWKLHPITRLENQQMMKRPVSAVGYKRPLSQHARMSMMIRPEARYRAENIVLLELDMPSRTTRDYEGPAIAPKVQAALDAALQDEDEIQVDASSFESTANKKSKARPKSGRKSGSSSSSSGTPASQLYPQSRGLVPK
# UniProt Q12906, sequence (Q12906 whole entry, looked up): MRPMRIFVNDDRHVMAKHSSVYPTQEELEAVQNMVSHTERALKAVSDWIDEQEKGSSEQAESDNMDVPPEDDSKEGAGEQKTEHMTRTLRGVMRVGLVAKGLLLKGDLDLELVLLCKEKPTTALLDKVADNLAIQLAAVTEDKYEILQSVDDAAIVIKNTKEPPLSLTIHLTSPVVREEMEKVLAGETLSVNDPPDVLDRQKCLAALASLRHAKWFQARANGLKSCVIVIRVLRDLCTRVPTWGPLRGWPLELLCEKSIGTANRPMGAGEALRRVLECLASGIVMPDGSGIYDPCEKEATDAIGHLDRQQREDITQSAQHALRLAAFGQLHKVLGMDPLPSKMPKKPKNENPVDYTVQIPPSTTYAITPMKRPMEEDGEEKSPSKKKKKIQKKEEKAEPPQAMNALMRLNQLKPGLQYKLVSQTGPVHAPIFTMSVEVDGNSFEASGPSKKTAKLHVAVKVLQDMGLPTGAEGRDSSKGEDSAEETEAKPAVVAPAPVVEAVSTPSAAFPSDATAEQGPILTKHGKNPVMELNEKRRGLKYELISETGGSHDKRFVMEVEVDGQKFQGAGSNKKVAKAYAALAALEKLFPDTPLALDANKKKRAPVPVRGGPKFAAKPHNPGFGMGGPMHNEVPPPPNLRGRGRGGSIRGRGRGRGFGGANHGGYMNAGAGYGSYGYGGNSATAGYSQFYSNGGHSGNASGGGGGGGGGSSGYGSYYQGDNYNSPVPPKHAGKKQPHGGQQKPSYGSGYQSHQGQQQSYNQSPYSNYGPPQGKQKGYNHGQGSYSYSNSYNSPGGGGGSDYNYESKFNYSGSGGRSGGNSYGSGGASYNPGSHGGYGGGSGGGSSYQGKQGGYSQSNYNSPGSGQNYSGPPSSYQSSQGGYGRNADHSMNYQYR
# UniProt Q9BQD3, sequence (Q9BQD3 whole entry, looked up): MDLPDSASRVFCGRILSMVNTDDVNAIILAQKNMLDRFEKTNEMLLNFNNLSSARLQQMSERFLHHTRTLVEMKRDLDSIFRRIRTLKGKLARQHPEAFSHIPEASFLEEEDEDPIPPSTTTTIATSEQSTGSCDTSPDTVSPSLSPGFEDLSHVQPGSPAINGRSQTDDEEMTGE
# UniProt Q96G25, sequence (Q96G25 whole entry, looked up): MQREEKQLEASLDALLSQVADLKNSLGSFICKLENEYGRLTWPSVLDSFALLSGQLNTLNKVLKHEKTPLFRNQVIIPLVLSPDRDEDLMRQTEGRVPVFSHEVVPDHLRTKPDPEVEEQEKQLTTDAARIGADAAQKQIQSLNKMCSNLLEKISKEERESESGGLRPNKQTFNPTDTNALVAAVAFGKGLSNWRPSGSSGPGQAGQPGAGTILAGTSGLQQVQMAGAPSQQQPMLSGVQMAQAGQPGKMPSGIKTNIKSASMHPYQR
Target,log2 fold change [1],log2 fold change (volasertib),log2 fold change [2],log2 fold change (epoxomicin),log2 fold change [3],log2 fold change [4],log2 fold change [5],log2 fold change (rosiglitazone),log2 fold change [6],log2 fold change [7],log2 fold change (saracatinib),log2 fold change (Tubastatin A),log2 fold change [8],log2 fold change (defactinib),log2 fold change (rucaparib),log2 fold change [9],log2 fold change (encorafenib),log2 fold change [10],log2 fold change (sotrastaurin),log2 fold change (alvocidib)
MAPK12 (UniProt P53778),-0.097,0.036,-0.128,0.089,0.182,-0.051,0.009,-0.176,-0.097,-0.077,0.119,-0.037,0.112,-0.06,0.101,-0.074,0.017,0.059,–,–
IK (UniProt Q13123),-0.136,-0.366 (active),0.02,0.125,-0.053,0.069,-0.034,0.02,0.145,-0.035,-0.006,0.05,-0.036,0.013,0.198,-0.059,0.197,0.002,-0.037,0.108
IMMT isoform 4 (UniProt Q16891),-0.131,-0.099,0.013,0.035,0.015,-0.004,0.002,0.002,-0.047,-0.325 (active),-0.012,-0.033,-0.014,-0.012,-0.055,-0.007,0.012,0.002,-0.002,-0.009
KCTD10 (UniProt Q9H3F6),0.046,0.022,0.055,-0.019,0,-0.01,0.023,0.04,0.003,0.257 (active),0.221,0.071,-0.011,0.013,-0.07,0.007,0.015,-0.07,-0.002,0.018
ILRUN (UniProt Q9H6K1),-0.079,-0.429 (active),0.024,0.042,-0.013,–,0.016,-0.019,-0.09,–,-0.132,0.116,0.023,-0.036,0.037,0.049,0.045,0.121,-0.029,-0.022
KXD1 (UniProt Q9BQD3),-0.154,-0.035,–,-0.077,-0.033,0.041,0.062,0.047,0.011,-0.096,-0.097,-0.01,0.008,-0.03,-0.051,-0.07,0.018,0.017,–,-0.105
MED8 isoform 2 (UniProt Q96G25),0.027,0.1,0.046,-0.051,0.009,–,-0.075,0.007,0.052,–,0.003,–,0.039,-0.031,0.04,-0.131,-0.024,0.141,0.044,0.007
ILF3 (UniProt Q12906),0.222,–,0.144,0.004,–,–,–,-0.082,–,–,–,–,–,–,0.384,–,0.081,–,0.009,–
MED17 (UniProt Q9NVC6),-0.011,-0.021,-0.008,-0.015,-0.027,0.08,0.037,–,0.036,-0.134,-0.063,0.009,-0.049,-0.021,0.109,0.031,-0.081,0.055,-0.145,-0.009
MAPK14 (UniProt Q16539),-0.065,-0.516,-0.067,–,0.088,0.03,0.052,0.067,-0.231,-0.03,0.261,0.074,0.546,-0.137,-0.02,-0.03,0.684,-0.055,0.001,0.014
KIF3B (UniProt O15066),0.156,-0.009,–,-0.134,-0.204,0.159,-0.078,0.106,-0.052,0.378 (active),-0.068,0.002,0.069,0.028,-0.189,-0.063,0.034,-0.043,0.005,-0.011
IL27RA (UniProt Q6UWB1),-0.12,-0.298,-0.049,-0.178,-0.066,–,-0.098,-0.093,-0.219,–,0.062,0.063,0.056,-0.097,-0.03,0.065,-0.023,0,0.014,-0.025
MAN2B2 (UniProt Q9Y2E5),-0.445 (active),-0.704 (active),-0.005,-0.002,0,–,-0.019,-0.052,0.013,–,-0.015,0.105,0.035,-0.009,-0.158,0.007,0.044,-0.04,-0.018,–
"LRBA, A0A494BZW2",-0.04,-0.025,0.007,-0.03,-0.193,-0.039,–,0.011,0.043,-0.115,-0.005,-0.42,-0.368,–,-0.055,-0.008,0.041,–,0.065,0.015
IMMP1L (UniProt Q96LU5),-0.012,-0.055,-0.02,-0.015,-0.031,–,0.017,-0.003,-0.097,–,-0.041,-0.024,-0.01,0.011,-0.039,-0.102,-0.037,-0.027,-0.005,0.039
MFSD11 (UniProt O43934),-0.244,0.021,-0.108,0.03,–,0.021,0.017,-0.006,-0.026,-0.345 (active),0.092,0.005,–,-0.033,-0.002,-0.127,-0.047,-0.015,0.085,-0.029
MELK (UniProt Q14680),-0.429,-1.41 (active),0.334,0.077,-0.009,-0.114,–,-0.003,0.034,-0.426,-0.005,0.074,-0.347,–,0.125,0.196,0.06,–,0.166,0.011
LRFN1 (UniProt Q9P244),-0.015,0.033,–,-0.125,0.07,–,0.134,0.006,0.069,–,0.053,-0.006,-0.24,-0.048,0.062,-0.028,-0.227,-0.069,-0.08,-0.44 (active)
